# Source: PubChem BioAssay (NCI)
# This is part of a sample that, as a whole, favours compounds with a hit. Of some 83,000 tested, about 20% had one in any assay.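 Negative percent growth values reflect cell death: -40 means 40% of the cells present at the start died, and -100 means all died.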 Values without a mark were called inactive. The source made the active and inactive calls. Rule for the calls: active = growth percent below 10; inactive = the rest.
# Legend:
# Assay in all cases: NCI-60 one-dose screen, 48 h (100 = growth as untreated, 0 = no growth, -100 = all killed)
# Conditions in all cases: 10 µM unless noted
# NCI-H226 lung = system: NCI-H226 lung
# NCI-H322M lung = system: NCI-H322M lung
# HOP-62 NSCLC = system: HOP-62 NSCLC
# NCI-H460 lung = system: NCI-H460 lung
# HOP-92 NSCLC = system: HOP-92 NSCLC
# NCI-H522 lung = system: NCI-H522 lung
# A549/ATCC NSCLC = system: A549/ATCC NSCLC
# 786-0 renal = system: 786-0 renal
# COLO 205 colon = system: COLO 205 colon
# DU-145 prostate = system: DU-145 prostate
# K-562 leukemia = system: K-562 leukemia
# MALME-3M melanoma = system: MALME-3M melanoma
# MDA-MB-231 breast = system: MDA-MB-231 breast
# RXF 393 renal = system: RXF 393 renal
# SF-268 CNS = system: SF-268 CNS
# SF-295 CNS = system: SF-295 CNS
# SF-539 CNS = system: SF-539 CNS
# UACC-257 melanoma = system: UACC-257 melanoma
# M14 melanoma = system: M14 melanoma
# HCT-15 colon = system: HCT-15 colon
Compound,growth (NCI-H226 lung),growth (NCI-H322M lung),growth (HOP-62 NSCLC),growth (NCI-H460 lung),growth (HOP-92 NSCLC),growth (NCI-H522 lung),growth (A549/ATCC NSCLC),growth (786-0 renal),growth (COLO 205 colon),growth (DU-145 prostate),growth (K-562 leukemia),growth (MALME-3M melanoma),growth (MDA-MB-231 breast),growth (RXF 393 renal),growth (SF-268 CNS),growth (SF-295 CNS),growth (SF-539 CNS),growth (UACC-257 melanoma),growth (M14 melanoma),growth (HCT-15 colon)
COc1ccc(/C=C2\SC(=Nc3cc(C)[nH]n3)NC2=O)cc1,86.8%,91.9%,85.2%,102%,68.5%,97.4%,102%,99.8%,90.8%,101%,101%,89.6%,95.4%,80.7%,95.8%,86.3%,95.8%,98.7%,98.1%,84.2%
NC(=O)c1c(NC(=O)c2ccc(C3CCCCC3)cc2)sc2c1CCC(=O)C2,19.6%,97.8%,56.4%,15.8%,-15.4% (active),-2.16% (active),10.8%,26.3%,-36.1% (active),49.2%,3.87% (active),13.2%,15.6%,-2.51% (active),33.1%,18.9%,14.9%,12.2%,18%,4.53% (active)
CS(=O)(=O)c1ccc(-c2nc3ccccn3c2/C=N/Nc2nc(-c3ccc(Cl)cc3)cs2)cc1,108%,111%,109%,102%,96.4%,96.2%,98.2%,79.8%,112%,106%,78.6%,127%,106%,98.8%,110%,98.8%,105%,107%,107%,94.2%
Cc1cc2nc3c4cc(Cl)ccc4n(CC(=O)NCCN(C)C)c3nc2cc1C,25.7%,83.7%,73.7%,-69.9% (active),57.1%,91.8%,89.4%,-92.4% (active),76.8%,94.4%,-32.9% (active),-66.9% (active),53.2%,61.1%,83%,93.5%,21.8%,105%,-88.7% (active),-7.4% (active)
N#Cc1c(-c2ccc(F)cc2)nc2c(C#N)c(Nc3ccccc3)nn2c1N,112%,105%,97.3%,106%,92.5%,97.9%,101%,86.9%,110%,103%,99.5%,113%,109%,110%,95.3%,99.3%,97.3%,106%,109%,98.7%
CCOC(=O)c1sc(NCC(=O)Nc2cccc([N+](=O)[O-])c2)c(C(=O)OCC)c1C,-33.7% (active),-8.8% (active),-12.9% (active),2.96% (active),-19.5% (active),-41.5% (active),-38.1% (active),-12.4% (active),-33.4% (active),-6.75% (active),5.97% (active),-63.7% (active),-24.5% (active),-74% (active),-25% (active),-77.5% (active),-35.1% (active),-6.79% (active),-73% (active),2.01% (active)
COc1cc2nc(-c3ccc(C(F)(F)F)cc3)cc(OCCCNCC3CCCO3)c2cc1OC (stereo not given),54.3%,57.2%,53.8%,21.8%,26.3%,41.8%,37.3%,-55.2% (active),23.3%,36.7%,10.2%,-15.6% (active),18.2%,3.22% (active),59.5%,-33.6% (active),45.5%,-38.7% (active),-66.5% (active),13.7%
CS(=O)(=O)c1ccc(-c2nc3ccccn3c2/C=N/Nc2nc(-c3ccc(Br)cc3)cs2)cc1,108%,111%,121%,104%,116%,99.8%,109%,84.8%,116%,109%,86.1%,128%,105%,99.7%,108%,102%,105%,122%,112%,92.6%
